Results: PubChem BioAssay
The source made the active and inactive calls. How the calls were made is not given here.

Target: Protein kinase 7 (PK7), Plasmodium falciparum 3D7 (PF3D7_0213400) (UniProt Q7YTF7)
Test: inhibition of Plasmodium PK7 catalytic activity – biochemical, TCAMS antimalarial set, Kinase-Glo luminescence (AID 1159587)
Settings: recombinant PfPK7, Kinase-Glo ATP depletion luminescence

Sequence of Protein kinase 7 (PK7), Plasmodium falciparum 3D7 (PF3D7_0213400) (Q7YTF7 1-343): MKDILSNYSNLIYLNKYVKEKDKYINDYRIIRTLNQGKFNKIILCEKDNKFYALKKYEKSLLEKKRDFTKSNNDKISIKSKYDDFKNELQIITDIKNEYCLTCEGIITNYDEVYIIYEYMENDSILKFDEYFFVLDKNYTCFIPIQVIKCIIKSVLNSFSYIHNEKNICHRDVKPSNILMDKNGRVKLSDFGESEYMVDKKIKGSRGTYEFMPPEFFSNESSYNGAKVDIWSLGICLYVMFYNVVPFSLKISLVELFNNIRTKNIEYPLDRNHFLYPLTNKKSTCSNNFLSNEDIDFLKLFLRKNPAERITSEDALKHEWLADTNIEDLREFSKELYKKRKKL

| SMILES | outcome |
| --- | --- |
| COCCNCc1ccc(-c2ccc(CN(C(=O)Nc3ccccc3)C3CCN(Cc4ccccc4)CC3)cc2)cc1 | inactive |
| Cc1csc(-c2ccc3[nH]cc(C4=CCN(C)CC4)c3c2)n1 | inactive |
| CCCCn1c(C)c(C(=O)OCC)c2cc(OC(C)=O)c(Br)cc21 | inactive |
| Cc1csc(NC2=NCCN2)n1 | inactive |
| O=[N+]([O-])c1ccc(Oc2c(Cl)cc(S(=O)(=O)NC3CCC(CN4CCC(c5c[nH]c6ccccc56)CC4)CC3)cc2Cl)c(Cl)c1 (stereo not given) | inactive |
| CN1CC=C(c2c[nH]c3ccc(OCc4ccccc4)cc23)CC1 | inactive |
| COc1ccc(CC(C)NCC(O)c2ccc(Cl)c(Cl)c2)cc1 (stereo not given) | inactive |
| COC(=O)c1ccc(CC(C)NCC(O)c2ccccc2Cl)cc1 (stereo not given) | inactive |
| Cc1cc(C(=O)NC2CCN(CC3(c4ccc(Cl)cc4)CCC3)CC2)on1 | inactive |
| O=C(/C=C/c1cc(F)cc(C(F)(F)F)c1)N1CCC(CN2CCC(c3c[nH]c4ccccc34)CC2)CC1 | inactive |
| CS(=O)(=O)Nc1ccc2[nH]cc(C3CCN(CC4CCC(NC(=O)/C=C/c5ccc(Cl)c(Cl)c5)CC4)CC3)c2c1 (stereo not given) | inactive |
| c1ccc2c(NCCCCCCCCCNc3c4ccccc4nc4ccccc34)c3ccccc3nc2c1 | inactive |
| CC(Cc1ccc(Oc2ccccc2)cc1)NCC(O)c1cccc(C(F)(F)F)c1 (stereo not given) | inactive |
| COC(=O)/C=C/c1ccc(C[C@@H](C)NC[C@H](O)c2cccc(C(F)(F)F)c2)cc1 | inactive |
| CC[C@H]1CN2CC[C@H]1C[C@H]2[C@H](O)c1cc(-c2ccccc2C)nc2ccc(OC)cc12 | inactive |
